# Test results published in PubChem BioAssay (NCATS).
# Values joined by “and” are separate entries in the source; they are usually repeats but may differ in a detail not shown here. Identical values can stand only once. Records with an inconclusive call do not appear. Where a call stands in place of a potency, no number is given. A number with no mark means an inactive call. Active and inactive are the calls of the source. The call rests on the fitted dose curve; in most records, active means well fitted curve in the direction sought with a large enough effect; inconclusive means small, poorly fitted or top-dose-only effect, or another doubt; inactive means no such curve, though single readings can be large; an effect the other way counts as inactive or inconclusive.
# How the values were obtained:
# [1] = test system: Zika virus NS2B-NS3 protease (linked construct); assay: Primary screen NINDS Rhodamine qHTS for Zika virus inhibitors (AID 1347160); further: nearly all actives have a fitted effect of over 55% in size; further: potency means the concentration at half of the fitted maximal effect
# In short: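 Purified linked NS2B-NS3 protease (NS2B hydrophilic domain joined to NS3 protease by flexible linker), 25 nM in 10 mM Tris-HCl pH 8.0, 0.01% Tween 20. Compounds titrated, 15 min preincubation at room temperature; 1.5 microM Rhodamine110 substrate, FITC fluorescence change over 15 min.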
# [2] = test system: Zika virus NS2B-NS3 protease (unlinked complex); assay: Primary screen GU Rhodamine qHTS for Zika virus inhibitors: Unlinked NS2B-NS3 protease assay (AID 1347159); further: nearly all actives have a fitted effect of over 60% in size
# In short: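 Noncovalent NS2B hydrophilic domain–NS3 protease domain complex (25 nM) preincubated 15 min at room temperature with compounds (up to 114 microM) in 10 mM Tris-HCl pH 8.0, 0.01% Tween 20; 1.5 microM Rhodamine110 substrate added, fluorescence change over 15 min fitted to Hill equation.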
# [3] = molecular target: Lysine-specific demethylase 5B (Homo sapiens) (UniProt Q9UGL1); assay: Optimization screen for KDM5B Histone Demethylases FDH coupled qHTS against the LOPAC library (AID 1347166)
# Lysine-specific demethylase 5B (Homo sapiens), sequence (Q9UGL1 whole entry, looked up): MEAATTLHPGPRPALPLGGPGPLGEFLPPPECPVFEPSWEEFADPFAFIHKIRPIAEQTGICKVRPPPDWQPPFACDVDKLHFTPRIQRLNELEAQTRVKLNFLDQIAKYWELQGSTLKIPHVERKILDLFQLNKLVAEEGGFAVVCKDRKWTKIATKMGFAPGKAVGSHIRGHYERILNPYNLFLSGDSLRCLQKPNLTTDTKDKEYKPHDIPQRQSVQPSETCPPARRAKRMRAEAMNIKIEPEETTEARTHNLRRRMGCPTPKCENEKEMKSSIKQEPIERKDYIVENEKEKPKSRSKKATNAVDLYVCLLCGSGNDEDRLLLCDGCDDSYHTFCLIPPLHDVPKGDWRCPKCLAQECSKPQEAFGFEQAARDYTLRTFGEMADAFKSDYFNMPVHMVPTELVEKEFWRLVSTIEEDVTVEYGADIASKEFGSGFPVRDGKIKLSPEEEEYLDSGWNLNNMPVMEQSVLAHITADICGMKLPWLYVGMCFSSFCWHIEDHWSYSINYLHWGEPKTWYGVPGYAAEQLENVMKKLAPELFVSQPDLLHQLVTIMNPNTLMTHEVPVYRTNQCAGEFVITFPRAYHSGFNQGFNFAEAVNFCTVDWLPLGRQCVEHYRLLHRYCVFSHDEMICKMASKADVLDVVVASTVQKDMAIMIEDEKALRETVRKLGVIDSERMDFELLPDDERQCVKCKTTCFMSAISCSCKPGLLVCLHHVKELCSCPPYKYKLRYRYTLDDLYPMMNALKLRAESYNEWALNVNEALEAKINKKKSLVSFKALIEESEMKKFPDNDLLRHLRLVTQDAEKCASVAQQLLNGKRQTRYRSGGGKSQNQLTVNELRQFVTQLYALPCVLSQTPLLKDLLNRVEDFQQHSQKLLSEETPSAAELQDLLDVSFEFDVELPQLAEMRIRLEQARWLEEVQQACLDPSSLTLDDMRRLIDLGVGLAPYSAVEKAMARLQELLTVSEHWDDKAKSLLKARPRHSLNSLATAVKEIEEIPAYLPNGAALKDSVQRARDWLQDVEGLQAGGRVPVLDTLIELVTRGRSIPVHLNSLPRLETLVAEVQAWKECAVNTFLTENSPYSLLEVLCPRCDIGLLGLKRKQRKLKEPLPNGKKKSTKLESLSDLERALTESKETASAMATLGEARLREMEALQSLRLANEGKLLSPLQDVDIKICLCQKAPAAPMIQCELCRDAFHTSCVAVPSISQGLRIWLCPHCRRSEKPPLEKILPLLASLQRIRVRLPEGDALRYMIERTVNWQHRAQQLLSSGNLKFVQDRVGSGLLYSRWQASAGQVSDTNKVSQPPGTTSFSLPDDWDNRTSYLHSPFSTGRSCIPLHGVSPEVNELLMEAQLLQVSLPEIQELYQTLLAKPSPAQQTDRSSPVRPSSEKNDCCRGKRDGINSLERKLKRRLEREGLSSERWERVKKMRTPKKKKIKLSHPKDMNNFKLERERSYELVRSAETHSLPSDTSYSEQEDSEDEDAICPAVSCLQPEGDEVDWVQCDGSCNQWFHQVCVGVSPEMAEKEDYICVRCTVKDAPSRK
# In short: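 KDM5BDeltaAP (200nM final) preincubated 10 min with compound, then 12.5uM H3K4Me3, 25uM a-ketoglutarate, ascorbate, Fe(II), NAD+ and FDH added; 50mM HEPES pH 7.5, 0.01% Tween-20. NADH fluorescence (340/450 nm) change over 30 min, room temperature.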
# [4] = Confirmatory screen NINDS Rhodamine qHTS for Zika virus inhibitors (AID 1347161); further: nearly all actives have a fitted effect of over 60% in size; further: potency means the concentration at half of the fitted maximal effect
# In short: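 Enzyme (25 nM, linked NS2B-NS3) was preincubated 15 min with compound in 10 mM Tris-HCl pH 8.0, 0.01% Tween 20. Rhodamine110 substrate (1.5 microM) was then added and fluorescence read at start and after 15 min.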
# [5] = Vero cells viability qHTS for Zika virus inhibitors (AID 1347167)
# In short: (§1)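 Compounds were tested in concentration series on cells grown in DMEM containing 4% FBS. After 24 to 48 hours, cellular ATP was measured by luminescence with CellTiter Glo.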
# [6] = test system: Zika virus NS2B-NS3 protease (linked); assay: 384 well plate NINDS AMC confirmatory qHTS for Zika virus inhibitors (AID 1347163); details: Recombinant NS2B-NS3 protease, Ac-VKTGKR-AMC fluorescence; further: potency means the concentration at half of the fitted maximal effect; nearly all actives have a fitted effect of over 50% in size
# In short: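 Linked protease 5/30/60 nM final; cpds up to 1 mM final, ~15 min preinc. Substrate Ac-VKTGKR-AMC 30 microM final. RT, dark, 25 min; FI ex 355/em 460; normalized to no-enzyme/no-inhibitor ctrls.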
# [7] = Tertiary RLuc qRT-PCR qHTS assay for Zika virus inhibitors (AID 1347169); further: top concentration of the series differs between compounds; nearly all actives have a fitted effect of over 55% in size
# In short: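 Inhibition of ZIKV-RLuc replication in Vero cells, read as Renilla luminescence 1-1.5 hrs after live-cell substrate addition, following 48-72 hrs infection at MOI 1-2 in presence of compound.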
# [8] = test system: Zika virus NS2B-NS3 protease (linked construct); assay: 384 well plate NINDS Rhodamine confirmatory qHTS for Zika virus inhibitors (AID 1347164); further: nearly all actives have a fitted effect of over 65% in size; further: potency means the concentration at half of the fitted maximal effect
# In short: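 Cleavage of Ac-LKRR-Rhodamine 110 (10 microM final) by linked protease (final 5, 30 or 60 nM) was followed as fluorescence at 485/538 nm after 25 min, room temperature, dark. Compounds preincubated ~15 min.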
# [9] = HepG2 cells viability qHTS for Zika virus inhibitors (AID 1347168)
# In short: as §1
# [10] = OV-KATE Cancer Cell Toxicity qHTS against the NCATS CANVASS Library (AID 1347345)
# In short: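 Quantitative HTS format: an 11-concentration series was applied to 1000 cells/well following a 4-hour attachment. Cultures ran 72 hours before ATP luminescence detection by CellTiter-Glo.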
smiles,measurement,setting,value
CC1(C)[C@@H](O[C@H]2O[C@H](C(=O)O)[C@@H](O)[C@H](O)[C@H]2O[C@@H]2O[C@H](C(=O)O)[C@@H](O)[C@H](O)[C@H]2O)CC[C@]2(C)[C@H]3C(=O)C=C4[C@@H]5C[C@@](C)(C(=O)O)CC[C@]5(C)CC[C@@]4(C)[C@]3(C)CC[C@@H]12,Potency,[1],inactive
COc1cc(CNC(=O)CCCC/C=C/C(C)C)ccc1O,Potency,[2],inactive
same,Potency,[1],inactive
O=C(O)[C@@H]1C[C@H](C(=O)O)N1,outcome,[3],inactive
CN1CCc2cccc3c2C1Cc1ccc(O)c(O)c1-3 (stereo not drawn),outcome,[3],inactive
Cc1cc2c(cc1Cl)N(C(=O)Nc1ccc(Oc3cccnc3C)nc1)CC2,outcome,[3],inactive
CCCCCC(O)c1cccc(OCc2ccc3ccccc3n2)c1 (stereo not drawn),outcome,[3],inactive
OC[C@H]1O[C@@H](n2cnc3c(NC4CCCC4)ncnc32)[C@H](O)[C@@H]1O,outcome,[3],inactive
CC1(C)CCC=[N+]1[O-],outcome,[3],inactive
C=C[C@@H]1CN2CC[C@@H]1C[C@H]2[C@H](O)c1ccnc2ccc(OC)cc12,Potency,[4],inactive
same,outcome,[5],inactive
O=C(Nc1cccc(C(=O)Nc2ccc(S(=O)(=O)O)c3cc(S(=O)(=O)O)cc(S(=O)(=O)O)c23)c1)Nc1cccc(C(=O)Nc2ccc(S(=O)(=O)O)c3cc(S(=O)(=O)O)cc(S(=O)(=O)O)c23)c1,Potency,[4],2 µM (active) and 1.26 µM (active)
same,Potency,[6],22.4 µM (active)
same,outcome,[3],inactive
same,Potency,[7],inactive
Nc1ncnc2c1c(I)cn2[C@@H]1C[C@H](N)[C@@H](O)[C@H]1O,outcome,[3],inactive
O=C1NC(=O)/C(=C/c2ccc(-c3ccc(F)cc3O)o2)S1,Potency,[4],24.8 µM (active)
same,Potency,[6],63.1 µM (active)
same,Potency,[8],20 µM (active)
same,outcome,[9],inactive
same,Potency,[7],inactive
NCC1OC(O[C@H]2[C@H](O)[C@@H](OC3C(O)C(N)CC(N)C3OC3OC(CO)C(O)C(O)C3N)O[C@@H]2CO)C(N)C(O)C1O (stereo partly drawn),outcome,[3],inactive
CCCCC#Cc1nc(NC)c2ncn([C@@H]3O[C@H](CO)[C@@H](O)[C@H]3O)c2n1,outcome,[3],inactive
CN1CCN(c2cc3c(nn2)Oc2ccccc2N3C)CC1,Potency,[4],inactive
same,outcome,[5],inactive
same,outcome,[9],inactive
same,Potency,[7],inactive
CN1C2CCC1CC(OC(=O)C(O)c1ccccc1)C2 (stereo not drawn),outcome,[3],inactive
O=C(c1cc(O)c(O)c([N+](=O)[O-])c1)c1ccccc1F,Potency,[4],17.5 µM (active)
same,Potency,[6],112 µM (active)
same,Potency,[8],0.398 µM (active)
same,outcome,[9],inactive
COc1ccc(Br)cc1S(=O)(=O)NC(=O)/C=C/c1ccccc1Cc1ccc2ccccc2c1,Potency,[4],1.96 µM (active)
same,Potency,[6],0.251 µM (active)
same,Potency,[8],inactive
same,outcome,[5],inactive
same,outcome,[9],inactive
CN(C)c1ccc(/C=C2\C(=O)Nc3ccccc32)cc1,outcome,[3],inactive
O=C(O)c1cc(O)c(O)c(O)c1,Potency,[1],49.3 µM (active)
same,outcome,[10],inactive
CSc1nc(N)c2ncn([C@@H]3O[C@H](COP(=O)(O)OP(=O)(O)OP(=O)(O)O)[C@@H](O)[C@H]3O)c2n1,outcome,[3],inactive
CN1C2CC(OC(=O)[C@H](CO)c3ccccc3)CC1C1OC12 (stereo partly drawn),outcome,[3],inactive
COc1ccc(/C=C/c2nc(NCCCN(C)C)c3ccccc3n2)cc1,Potency,[4],inactive
same,outcome,[5],inactive
same,outcome,[9],inactive
CN(C)[C@@H]1C(=O)C(C(=O)NCN2CCCC2)=C(O)[C@@]2(O)C(=O)C3=C(O)c4c(O)cccc4[C@@](C)(O)C3C[C@@H]12 (stereo partly drawn),Potency,[6],0.891 µM (active)
same,Potency,[8],44.7 µM (active)
Cn1cc(C2=C(c3ccc(Cl)cc3Cl)C(=O)NC2=O)c2ccccc21,outcome,[3],inactive
Nc1nc(Nc2ccccc2)nc2c1ncn2[C@@H]1O[C@H](CO)[C@@H](O)[C@H]1O,outcome,[3],inactive
CN(C)C(N)=NCCC[C@H](N)C(=O)O,outcome,[3],inactive
O=C(/C=C/c1ccc(O)c(O)c1)OCCc1ccccc1,outcome,[3],inactive
O=C(O)c1cc([N+](=O)[O-])ccc1NCCCc1ccccc1,outcome,[3],inactive
CCCCCCCCCCCCCCCCCC(=O)OC(CC(=O)O)C[N+](C)(C)C (stereo not drawn),outcome,[3],inactive
COc1ccccc1N1CCN(CCCCNS(=O)(=O)c2cccc3c(N(C)C)cccc23)CC1,outcome,[3],inactive
NCCNC(=O)c1ncsc1-c1cccc(F)c1,outcome,[3],inactive
O=C(NOCC1CC1)c1cc(Br)c(F)c(F)c1Nc1ccc(I)cc1Cl,Potency,[4],3.92 µM (active)
same,Potency,[6],44.7 µM (active)
same,Potency,[8],31.6 µM (active)
CC(C)NCC(O)COc1cccc2ccccc12 (stereo not drawn),outcome,[3],inactive
C[N+](C)(C)CC(=O)[O-],outcome,[3],inactive
CN(C)CCCO[C@@H]1[C@H]2OC(C)(C)O[C@H]2O[C@@H]1[C@H](O)CO,outcome,[3],inactive
CCCCCCCCCCCCCCCCCCNC(=O)OCC(COP(=O)([O-])OCC[n+]1ccsc1)OC (stereo not drawn),outcome,[3],inactive
Nc1ncnc2c1ncn2[C@@H]1O[C@H](COP(=O)(O)OP(=O)(O)OP(=O)(O)OP(=O)(O)OC[C@@H]2O[C@H](n3cnc4c(N)ncnc43)[C@@H](O)[C@H]2O)[C@@H](O)[C@H]1O,outcome,[3],inactive
N=c1ccn2c(n1)O[C@H]1[C@H](O)[C@@H](CO)O[C@H]12,outcome,[3],inactive
O=C1O/C(=C/Br)CCC1c1cccc2ccccc12 (stereo not drawn),outcome,[3],inactive
CNC(=O)[C@H]1O[C@@H](n2cnc3c(NCc4ccc(N)cc4)ncnc32)[C@H](O)[C@@H]1O,outcome,[3],inactive
CCCN(CC1CC1)c1nc(C)nc(Nc2c(Cl)cc(Cl)cc2Cl)c1Cl,outcome,[3],inactive
CC(C)CC(NP(=O)(O)O[C@@H]1O[C@@H](C)[C@H](O)[C@@H](O)[C@H]1O)C(=O)NC(Cc1c[nH]c2ccccc12)C(=O)O (stereo partly drawn),outcome,[3],inactive
